MCF10A rerep: DNA re-replication induction in MCF 10a cells. MCF 10A DNA re-replication, Hoechst nuclear intensity, 48 h. Potency, µM (titrated, usually from 46.1 µM), hits mostly activators. hit rate 2.9% among 350,000. AID 624296; also: nearly all actives have a fitted effect of over 50% in size
KB-V1 cytotox: KB-V1 MDR subline cytotoxicity; KB-V1 MDR cells viability, CellTiter-Glo, 72 h; Potency, µM (titrated, usually from 46.1 µM), hits mostly cytotoxic; hit rate 3.4% among 400,000; AID 1347076; also: nearly all actives have a fitted effect of over 60% in size
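In this primary screen, KB-V1 cells overexpressing P-gp are incubated with library compounds (lowest to highest concentration) for 72 h at 37 degrees C before a luminescent ATP viability read.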
SW480 rerep: induces DNA re-replication in SW480 colon adenocarcinoma cells; SW480 DNA re-replication, Hoechst DNA content imaging, 48 h; Potency, µM (highest dose often 46.1 µM), usual class: activators; hit rate 1.8% among 340,000; AID 624297; also: nearly all actives have a fitted effect of over 55% in size
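Quantitative HTS format with DMSO vehicle controls; 48 hr drug incubation at 37 C, then 40 min Hoechst staining and scanning imager measurement at 405 nm excitation.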
HT1080 IDH1KD tx: kills HT-1080 cells with IDH1 knockdown; HT-1080 IDH1 knockdown viability, ATP luminescence, 48 h; Potency, µM (titrated, usually from 46.1 µM), hits mostly cytotoxic; hit rate 2% among 360,000; AID 686971
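CellTiter-Glo luminescence after 48 h compound exposure at 37 degrees C of IDH1-knockdown HT-1080 cells in 5% FBS RPMI. %Activity scaled between DMSO wells and cell-free media wells, with curves fitted and assigned curve classes.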
KB-3-1 cytotox: kills parental KB-3-1 adenocarcinoma cells. Potency, µM (top dose mostly 46.1 µM), hits mostly cytotoxic. KB-3-1 viability, CellTiter-Glo ATP luminescence, 72 h. hit rate 1.4% among 400,000; also: nearly all actives have a fitted effect of over 60% in size
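Cells are dispensed, compounds pinned in, plates held at 37 °C for 72 h, then CellTiter-Glo is added and luminescence read after 10 minutes. Cell line: parental KB-3-1 in phenol-red-free DMEM, 10% FBS.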
HT1080-NT tox: kills 2HG-producing HT-1080-NT fibrosarcoma cells; hit rate 1.6% among 360,000; Potency, µM (doses to about 46.1 µM), actives largely listed as cytotoxic; HT-1080-NT fibrosarcoma viability, CellTiter-Glo ATP luminescence, 48 h; AID 686970;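 also: NT is the 2HG producing partner of a matched IDH1 knockdown line; nearly all actives have a fitted effect of over 55% in size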
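Fibrosarcoma NT cells, 750 per well in 5% FBS RPMI, were exposed to compound for 48 hours. Viability: CellTiter-Glo luminescence.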
Hits are given with their value; . = inactive; ? = inconclusive; / = not tested or not shown; [ ] = remark or other dose. Shown are actives, neighbours in structure and some others; about 7.9% of the full set was active somewhere. Calls follow the shape of the dose curve; as a rule, active = well fitted curve in the direction sought with a large enough effect; inconclusive = small, poorly fitted or top-dose-only effect, or another doubt; inactive = no such curve, though single readings can be large; an effect the other way counts as inactive or inconclusive.

SMILES | MCF10A rerep | KB-V1 cytotox | SW480 rerep | HT1080 IDH1KD tx | KB-3-1 cytotox | HT1080-NT tox
Nc1nc(-c2ccccc2)c(N=Nc2cccc3ccccc23)s1 | ? | ? | ? | 20.6µM | ? | ?
COc1ccc(C2=NN(c3ccccc3)C(c3ccc(OC)c(OC)c3)C2)cc1 (stereo unspecified) | ? | . | 15µM | . | ? | .
COCCNC(=S)Nc1ccc2nc(N3CCCC3)cc(C)c2c1 | . | 16µM | . | . | . | .
Cc1ccc2nc(SCC(=O)Nc3cccc(S(=O)(=O)N(C)C)c3)[nH]c2c1 | ? | ? | . | . | . | .
CCOC(=O)C1=C(c2ccccc2)NC(=O)NC1c1ccc(O)c(OCC)c1 (stereo unspecified) | . | . | . | . | ? | .
COCc1cn(-c2nc3ccccc3s2)nn1 | / | . | / | . | . | .
C[C@H](NC(=O)c1nc[nH]c1C(=O)NCC(=O)OCc1ccccc1)c1ccccc1 | ? | . | . | . | . | .
CNc1oc(Cc2cccc3ccccc23)nc1C#N | ? | . | . | . | . | .
CC(C)C(=O)N1CCCC1(C)C(=O)Nc1ccc(-n2cncn2)cc1 (stereo unspecified) | / | . | / | . | . | .
CSc1ccc(C(=O)C2CCCN(C(=O)c3ccc4c(c3)no[n+]4[O-])C2)cc1 (stereo unspecified) | 18.4µM | ? | . | . | . | .
CCOC(=O)[C@]12CCC=C1N(Cc1ccco1)C(=O)[C@H](CC(=O)NCCCCc1ccccc1)C2 | / | . | / | . | . | .
CC1=C(SCc2ccccc2)C(=O)c2ccccc2C1=O | 3.66µM | ? | 3.66µM | 25.9µM | ? | 9.2µM
O=C(/C=C/c1ccccc1)NC(NC(=S)Nc1ccc(Cl)cc1)C(Cl)(Cl)Cl (stereo unspecified) | 16µM | ? | ? | 18µM | ? | ?
C=CCN1C(=O)c2ccc(C(=O)N3CCN(S(=O)(=O)c4ccccc4Br)CC3)cc2C1=O | . | . | . | . | . | .
C=CCN1C(c2cccc(C(F)(F)F)c2)=CS/C1=C(\C#N)c1nnc(N2CCOCC2)n1-c1ccccc1 | / | . | / | . | . | .
CCCSc1nnc(NC(=O)c2sc3nc(-c4cccs4)ccc3c2N)s1 | ? | . | . | . | . | .
Cc1ccc(-c2cc(-c3ccc4c(c3)OCO4)c(C#N)c(N)n2)o1 | 21µM | . | 21µM | . | . | ?
O=C(c1ccc(CSc2nc3ccncc3n2Cc2cccc(F)c2)cc1)N1CCCCCC1 | / | . | / | / | . | /
CSc1ccccc1NC(=O)COc1ccc(Cl)cc1Cl | . | . | ? | . | ? | .
CCc1ccc(NC(=O)Cn2nnc(C(=O)NCc3cccs3)c2N)cc1 | . | . | . | . | . | .
COc1ccc(OCCCn2cc(/C=C3/C(=N)N4C=C(C)SC4=NC3=O)c3ccccc32)cc1 | . | 10µM | . | . | . | .
COC(=O)c1ccccc1NC(=O)c1nc(-c2ccc(C)cc2)n2c1CCCCC2 | / | 15µM | / | / | ? | /
COc1cc(/C=C2/C(=N)N3C=CSC3=NC2=O)ccc1OCCCOc1ccccc1C | . | . | . | ? | . | .
O=C(NCc1ccccc1)c1noc2c1CCCCC2 | ? | 21µM | ? | ? | . | ?
O=C(Nc1ccccc1)C1Cc2c(-c3ccccc3Oc3ccccc3)ccnc2O1 (stereo unspecified) | / | . | / | ? | . | ?
SMILES | MCF10A rerep | KB-V1 cytotox | SW480 rerep | HT1080 IDH1KD tx | KB-3-1 cytotox | HT1080-NT tox
CN(C)S(=O)(=O)c1cccc(C(=O)NCCNC(=O)c2cccc(S(=O)(=O)N(C)C)c2)c1 | . | . | . | . | . | .
O=C(CN1C(=O)COc2ccc(S(=O)(=O)N3CCOCC3)cc21)N1CCN(c2ccc(Cl)cc2)CC1 | / | ? | / | / | . | /
Cc1cc(C(=O)CSc2nc3ccc(Cl)cc3[nH]2)c(C)n1C | . | 21µM | . | . | . | .
CC(C)(C=O)C1=CC(=O)c2ccccc2C1=O | 13µM | . | 7.3µM | 13µM | . | .
COc1cc(NCCCCC(C)N)c2nccc(C)c2c1 (stereo unspecified) | / | ? | / | ? | 5.2µM | ?
COc1ccc(C2C(C#N)=C(N)Oc3cc(O)ccc32)cc1 (stereo unspecified) | . | . | .[1.84 µM] | . | . | .
C/C=C(/C)C(=O)O[C@@H]1c2cc3c(c(OC)c2-c2c(cc(OC)c(OC)c2OC)[C@@H](OC(C)=O)[C@@H](C)[C@H]1C)OCO3 | . | . | .[9.22 µM] | . | . | .
O=C(Nc1ccc(S(=O)(=O)N2CCCCC2c2cccnc2)cc1)c1ccc(Br)cc1 (stereo unspecified) | / | 11.6µM | / | / | ? | /
CCCCOC(=O)c1c(C)oc2ccc(NS(=O)(=O)c3ccc4c5c(cccc35)C(=O)N4)cc12 | ? | 15µM | . | . | ? | .
CCCCn1nnnc1C(c1ccccc1)N1CCN(c2ccc(C)cc2)CC1 (stereo unspecified) | / | . | / | . | . | .
CC(NO)/C(=N\O)c1cccs1 (stereo unspecified) | 3.66µM | . | ? | . | . | .
O=C(O)c1ccccc1C(=O)c1ccc2oc(=O)[nH]c2c1 | . | . | . | . | . | .
FC(F)(F)c1cccc(Cn2nnnc2-c2cccc(C(F)(F)F)c2)c1 | ? | 15µM | . | . | . | .
COc1ccccc1CNC(=O)c1ccc(-c2nc(CN3CCc4ccccc43)c(C)o2)cc1 | / | 10µM | / | / | ? | /
Cc1cccc(N=C2NN=C(c3ccccc3F)CS2)c1C | . | . | . | . | . | .
Cn1c(O)c(/C=N/NC(=O)c2cc3ccccc3cc2O)c2ccccc21 | 21µM | . | ? | ? | ? | 16µM
O=C(c1cn(-c2ccccc2)nc1-c1ccccc1)N1CCOCC1 | . | . | . | . | . | .
Cc1oc(-c2ccc(Cl)cc2)cc1C(=O)N1CCC1(C)C(=O)O (stereo unspecified) | / | . | / | . | . | .
C/C=C(\NNC(C)=O)c1ccc(O)cc1 | / | . | / | / | . | /
O=C(Nc1cccc(OC(F)(F)F)c1)C1Cc2c(-c3ccc4c(c3)OCO4)ccnc2O1 (stereo unspecified) | / | . | / | 23µM | . | ?
CCNC(=S)N=Nc1c(O)[nH]c2ccc([N+](=O)[O-])cc12 | . | ? | . | 5.8µM | . | .
CCOc1ccc(-n2c(-c3ccccc3)c[n+]3c2CCCCC3)cc1 | . | ? | . | 13µM | 10µM | ?
CCc1cccc(C)c1NC(=S)NCCc1c(C)[nH]c2ccc(C)cc12 | 10.3µM | ? | ? | . | ? | .
COc1ccc(/C=C2\N=C(C(C)(C)C)OC2=O)c(OC)c1 | 23µM | . | . | . | . | .
COc1ccc(Cl)cc1C(=O)OCC(=O)c1ccc[nH]1 | . | . | . | . | . | .
O=C(CN1CC[n+]2c(-c3ccccc3)csc21)c1ccc(Br)cc1 | . | ? | . | . | . | 21µM
CC(=O)Nc1ccc(S(=O)(=O)NCCC(=O)NCC2COc3ccccc3O2)cc1 (stereo unspecified) | . | ? | . | . | . | .
Cc1ccccc1Nc1cc(C(=O)NCCCN2CCN(c3cccc(Cl)c3)CC2)c2ccccc2n1 | / | ? | / | / | . | /

Source: PubChem BioAssay (National Center for Advancing Translational Sciences (NCATS))
